Hits are enriched below; roughly 19% of the tested compounds scored in any of these assays.
IL-1B inflam inh = inhibitors of inflammasome signaling (IL-1 beta secretion); activity change, % at 57.5 µM; hit rate 4.7% among 360,000; THP-1 LPS/ATP IL-1B secretion, AlphaLISA, 16 h; active compounds read low; in the data active = activity change below about -50%; inconclusive = mostly about -30% to -49%
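THP-1 cells pretreated 1 hr with compounds (up to 57.5 uM final), then stimulated with LPS (250 ng/mL final) plus ATP (1.25 mM final); secreted IL-1B measured by AlphaLISA after 16 hr, decreased signal indicating inhibition.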
HT1080NT lethal = kills 2HG-producing HT-1080-NT fibrosarcoma cells; hit rate 1.6% among 360,000; Potency, µM (highest dose often 46.1 µM), for the others: at the top dose activity, negative = less viability, usual class: cytotoxic; HT-1080-NT fibrosarcoma viability, CellTiter-Glo ATP luminescence, 48 h;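 note: NT is the 2HG producing partner of a matched IDH1 knockdown line; potency is the fitted concentration of half-maximal effect; 0% = DMSO-treated cells and -100% = media-only wells without cells; nearly all actives have a fitted effect of over 55% in size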
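HT-1080-NT fibrosarcoma cells (2HG-overproducing), 750 cells/well in RPMI with 5% FBS, dosed after 2 h and incubated 48 h at 37C. CellTiter-Glo luminescence normalized to DMSO and no-cell wells; concentration-response curves fitted and classed.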
HT1080 IDH1KD tx = kills HT-1080 cells with IDH1 knockdown; HT-1080 IDH1 knockdown viability, ATP luminescence, 48 h; Potency, µM (titrated, usually from 46.1 µM), without a hit: top-dose activity, negative = toxicity, hits mostly cytotoxic; hit rate 2% among 360,000;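 note: potency is the fitted concentration of half-maximal effect; 0% = DMSO wells and -100% = cell-free medium wells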
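CellTiter-Glo luminescence after 48 h compound exposure at 37 degrees C of IDH1-knockdown HT-1080 cells in 5% FBS RPMI. %Activity scaled between DMSO wells and cell-free media wells, with curves fitted and assigned curve classes.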
TDP1 cell CPT = growth inhibition of DT40 Tdp1-/-;hTDP1 cells with camptothecin (screen for TDP1 inhibitors) | chicken DT40 Tdp1-/-;hTDP1 cells + 20 nM CPT, ATP luminescence, 48 h | hit rate 12% among 420,000 | Potency, µM (highest dose often 46.2 µM), inactives show at the highest dose activity change, negative = growth inhibition, hits mostly inhibitors; note: potency is the fitted concentration of half-maximal effect; nearly all actives have a fitted effect of over 55% in size
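Chicken DT40 Tdp1-/- cells stably complemented with human TDP1 were seeded at 400 cells/well in medium containing 20 nM camptothecin, exposed to pin-transferred compounds, and grown at 37 °C for at least 48 hr. Viability was read as ATP luminescence.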
DT40 TDP1 no CPT = qHTS for Inhibitors of human tyrosyl-DNA phosphodiesterase 1 (TDP1): qHTS in cells in absence of CPT; DT40 Tdp1-/- hTDP1 cells, no CPT, ATP luminescence, 48 h; hit rate 15% among 420,000; Potency, µM (series often up to 46.2 µM), inactives show top-dose activity change, negative = growth inhibition, most hits filed as inhibitors; note: potency is the fitted concentration of half-maximal effect; nearly all actives have a fitted effect of over 55% in size
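Luminescent ATP content (CellTiter-Glo) served as the growth readout. Knockout chicken DT40 cells expressing human TDP1 were exposed to compounds without camptothecin for a minimum 48 hr at 37 °C.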
* = called active by the depositor; ? = inconclusive; . = no result shown; [ ] = dose if it differs, or a comment. Unless noted, calls come from the whole dose curve; as a rule, active = well fitted curve in the direction sought with a large enough effect; inconclusive = small, poorly fitted or top-dose-only effect, or another doubt; inactive = no such curve, though single readings can be large; an effect the other way counts as inactive or inconclusive. Unless noted, % is set by controls: 0 for no effect and ±100 for the full control effect.

SMILES	IL-1B inflam inh	HT1080NT lethal	HT1080 IDH1KD tx	TDP1 cell CPT	DT40 TDP1 no CPT
CCCC(=O)N1c2ccccc2C(=C2SC(C(=O)OC)=C(C(=O)OC)S2)C(=S)C1(C)C	5.8	0.3%	5.4%	14.6µM*	25.9µM*
COc1ccc(C(=O)/C=C/C(=O)N(CC(=O)NC2CCCCC2)Cc2ccccc2OC)c(O)c1	-100.4*	?	?	1.64µM*	2.06µM*
CCOc1ccccc1CN1CCN(Cc2c[nH]c3ccccc23)CC1CCO (stereo unspecified)	-4.6	-28.7%	-25.0%	9.2µM*	16.4µM*
CN(C)CCCNCC(=O)c1c(-c2ccccc2)n(C)c2ccccc12	-19.5	?	?	29.1µM*	18.4µM*
COCCCNC(=O)COc1ccc(S(=O)(=O)NCc2ccccc2)cc1Cl	-1.8	5.3%	1.5%	-26.7%	?
O=C(c1ccccc1F)N1CCC2CC1c1cc(-c3ccc4c(c3)OCO4)ccc12 (stereo unspecified)	18.4	?	?	?	20.6µM*
CCSc1ccccc1-c1nc(-c2ccncc2)no1	16.9	-4.3%	-7.9%	-27.5%	?
COC(=O)c1ccc(NC(=O)C2CCN(C(=O)Nc3ccccc3)CC2)cc1	51.4	4.3%	0.3%	-11.2%	-29.3%
CCC1CCc2nc3sc(C(=O)Nc4ccc(C)cc4)c(N)c3cc2C1 (stereo unspecified)	.	.	.	11.6µM*	7.31µM*
COc1ccccc1-c1ccc2ncnc(NC3CCNCC3)c2c1	.	.	.	?	-28.5%
Clc1cccc(CNc2nc(-c3cccnc3)nc3ccccc23)c1	-16.6	-29.9%	?	?	?
O=C(COc1ccc(Br)cc1Cl)NC1CCCCC1	-7.0	8.4%	17.6%	-12.2%	?
COc1cc(Cl)c(C)cc1Nc1nc2ccccc2nc1NS(=O)(=O)c1ccccc1	.	.	.	-15.5%	-26.9%
Cc1nnc(NC(=O)C2=COCCO2)s1	9.3	0.1%	1.0%	6.1%	7.4%
O=S(=O)(c1ccccc1)c1cnc(-c2ccccc2)nc1N1CCCC1	-10.3	-1.1%	-18.6%	-27.3%	18.4µM*
Cc1cccc(N(C(=O)C(F)(F)F)C(C(=O)NC2CCCCC2)c2cccs2)c1 (stereo unspecified)	13.4	-1.1%	-19.1%	-15.2%	-18.4%
O=C(Nc1cccc(Oc2ccccc2)c1)c1ccc(-n2cncn2)c2ccoc12	34.0	-7.6%	?	18.4µM*	?
C=CCOC(=O)C1=C(C)NC(C)=C(C(=O)OCC=C)C1/C=C/c1ccccc1	-68.8*	?	18.4µM*	?	?
CCOC(CNC(=O)c1ccc(N2CCc3ccccc32)c([N+](=O)[O-])c1)OCC	-18.7	-1.1%	-0.5%	20.6µM*	18.4µM*
O=C(CSCc1ccc(Cl)cc1)Nc1ccc(O)cc1C(=O)O	2.6	13.6%	-14.7%	4.6%	-15.8%
O=C(CN(Cc1ccco1)Cc1cccs1)N1CCN(S(=O)(=O)c2cccc(F)c2)CC1	-24.3	-1.2%	-16.9%	23.1µM*	18.4µM*
CCN(CC)C(=O)c1sc2nc(-c3ccc(OC)cc3)cn2c1C	?	-1.4%	0.5%	-17.0%	?
COc1ccc(C(CNC(=O)c2ccc(-c3ccccc3Cl)o2)N2CCCC2)cc1 (stereo unspecified)	-10.6	?	?	5.17µM*	4.11µM*
Cc1ccccc1NC1=NC(=S)N(c2ccccc2)C12CCCCC2	0.4	-24.0%	-28.4%	18.4µM*	?
CCOc1ccccc1NC(=O)C(=O)NCCc1sc(-c2cccc(F)c2)nc1C	.	.	.	-18.8%	-11.4%
SMILES	IL-1B inflam inh	HT1080NT lethal	HT1080 IDH1KD tx	TDP1 cell CPT	DT40 TDP1 no CPT
O=C(Nc1ccc(Br)cc1)C1CCCN1S(=O)(=O)c1cccs1 (stereo unspecified)	5.7	-11.8%	-15.8%	20.6µM*	13µM*
COc1ccc(S(=O)(=O)NCC(c2cccnc2)N2CCN(Cc3ccccc3)CC2)cc1C (stereo unspecified)	-4.9	-17.0%	-3.5%	?	-28.8%
CCOc1ccc(-c2n[nH]c(=S)c3ccccc23)cc1	34.7	-15.7%	-5.4%	23.1µM*	?
O=S(=O)(CCc1ccccc1)CS(=O)(=O)CCc1ccccc1	-3.1	-3.2%	2.4%	-9.6%	2.6%
Cc1ccc(CNC(=O)Cn2cc(S(=O)(=O)Cc3ccccc3F)c3ccccc32)cc1	.	.	.	14.6µM*	?
CCNC(=O)C1(C)CCN(C(=O)c2ccc(C)c(F)c2)C1 (stereo unspecified)	-11.3	15.9%	9.8%	-1.4%	4.8%
CCN(CC)C(=O)C(=O)N/N=C/c1ccc(Br)cc1	17.0	5.7%	1.6%	0.0%	-21.8%
O=C(COc1cccc(F)c1)NNC(=O)Cc1ccc(Br)cc1	4.9	-2.0%	-0.7%	-12.2%	0.3%
CNNC(=S)Nc1cccc(SC)c1	10.9	-5.9%	-1.6%	18.7%	-1.4%
O=C1C2C3C=CC(CNS(=O)(=O)c4ccccc4)(O3)C2C(=O)N1c1ccc(Cl)cc1 (stereo unspecified)	6.5	2.2%	-10.5%	25.9µM*	?
CSc1nc(N)nc2c1ncn2CC(=O)Nc1ccc(C)c(C)c1	24.2	-4.0%	-0.7%	13µM*	14.6µM*
Cc1ccc(NC(=O)Cn2c(-c3ccc4c(c3)OCO4)cn(-c3ccccc3)c2=O)cc1C	.	.	.	-3.5%	-12.7%
O/C(=C\c1nc2ccccc2nc1/C=C(\O)c1ccccc1)c1ccccc1	-98.1*	20.6µM*	?	?	?
NC(c1ccccc1)c1csc(Nc2ccc(S(N)(=O)=O)cc2)n1 (stereo unspecified)	42.0	1.0%	0.2%	-16.1%	-13.0%
Cc1ccc(NC(=O)c2cc(S(=O)(=O)N(C)C3CCCCC3)ccc2F)cc1C	.	.	.	18.4µM*	18.4µM*
O=C1c2ccccc2C(=O)c2c1oc(C(F)(F)F)c2C(=O)c1ccccc1	-84.4*	?	23.1µM*	11.6µM*	16.4µM*
Cc1cc(C)c2sc(NC(=O)C3=COCCO3)nc2c1	-58.3*	-1.4%	-22.2%	-11.0%	-14.9%
CCOC(=O)c1cc(OCC(=O)NC(C)C(C)C)cc(C(=O)OCC)c1 (stereo unspecified)	4.7	-0.4%	-7.1%	-2.0%	-18.6%
CC[N+](C)(CC)CC(=O)OCC1C(C)C=C(C)CC1C (stereo unspecified)	-10.9	10.8%	5.3%	?	8.2µM*
O=C(NC(=S)Nc1ccc(N2CCOCC2)cc1)c1ccc(Cl)cc1	14.8	13.2%	7.8%	-14.1%	-8.6%
COc1ccc(NC(=O)c2cc(-c3ccc(OC)c(OC)c3)nc3ccccc23)c(OC)c1	5.5	-6.0%	-27.6%	29.1µM*	16.4µM*
Cc1ccc(NC(=S)c2nc3ccccc3[nH]2)c(C)c1	1.6	-18.8%	-23.9%	?	?

Compound activity deposited in PubChem BioAssay by National Center for Advancing Translational Sciences (NCATS).
